# Measured values reported in PubChem BioAssay (NCI).
# Compounds without any hit were thinned out: in the full panel of roughly 83,000, 20% have a hit.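 Step 1: grow cells in 96-well plates. Step 2: add test compound at a single concentration. Step 3: incubate 48 h. Step 4: record percent growth.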 Activity calls are given as the source filed them. How the source made its calls: active means growth percent below 10; inactive means the rest.
# Tested on: NCI/ADR-RES ovarian
# Test: NCI-60 one-dose screen, 48 h (100 = growth as untreated, 0 = no growth, -100 = all killed)
# Details: 10 µM unless noted
row,SMILES,growth
1,COc1ccc(OC)c(-c2ccc(-c3ccccc3N)c3[nH]c4ccccc4c23)c1,85.8% (inactive)
2,COc1ccc(S(=O)(=O)Nc2cc(/C=C\c3cc(OC)c(OC)c(OC)c3)cc(OC)c2OC)cc1OC,12.6% (inactive)
3,Cc1cc(NC(=O)COC(=O)c2sc3cc(F)ccc3c2Cl)no1,107% (inactive)
4,Nc1c(C(=O)Nc2cccc(C(F)(F)F)c2)sc2nc3c(cc12)C(O)CCC3 (stereo not given),22.5% (inactive)
5,CC(=O)C1CCC(C)=CC1=O (stereo not given),95.6% (inactive)
6,COc1ccc(-c2nc3sccn3c2-c2ccnc(NCCCNS(=O)(=O)c3ccc(F)cc3)n2)cc1,-5.58% (active)
7,COc1cc(-c2csc(NC(=O)Nc3ccc(Cl)cc3Cl)n2)cc(OC)c1OC,9.75% (active)
8,CCSc1nnc(Nc2ccc(C(C)C)cc2)s1,87.6% (inactive)
9,CCOC(=O)CC/C(C)=N\Nc1ccc([N+](=O)[O-])cc1,80.3% (inactive)
10,Cc1ccc2c(c1)C(=O)C(c1c(-c3[nH]c(=O)c4ccc(C)cc4c3O)c(O)c3ccccc3c1O)=NC2=O,14.9% (inactive)
11,CN(C)CCCNC(=O)C(c1ccccc1)c1ccccc1,97.7% (inactive)
12,COc1ccc(-c2nnc(COc3ccc(NC(=O)Nc4ccc(Cl)c(C(F)(F)F)c4)cc3F)o2)cc1,5.91% (active)
13,O=c1oc2cc(OS(=O)(=O)c3ccc(F)cc3)ccc2c2c1CCCCC2,51.1% (inactive)
14,Nc1nc(-c2ccccc2)cs1,110% (inactive)
15,COc1ccc(C(=O)/C=C/c2cccc([N+](=O)[O-])c2)c(OC)c1,11.2% (inactive)
16,C=CCOc1cccc(/C=C/C(=O)c2sc(Nc3cccnc3)nc2C)c1,50.2% (inactive)
17,Cc1cc(Nc2nc(C(=O)Nc3ccccc3)nc3ccccc23)n[nH]1,44.2% (inactive)
18,CC1CCN(C(=O)CSc2nc3sc4c(c3c(=O)[nH]2)CCCC4)CC1,109% (inactive)
19,COc1ccc(-c2nc(-c3nc4ccc(F)cc4[nH]3)cc3c2[nH]c2ccccc23)cc1,19.7% (inactive)
20,CC/C=C\C[C@H](O)C/C=C1/C(=O)C(Cl)=C[C@@H]1C/C=C\CCCC(=O)O,57.1% (inactive)
21,O=c1[nH]c2ccccc2cc1-c1nnc(Cc2ccccc2)o1,89.8% (inactive)
22,COc1ccc(C2CC(c3cccs3)=NN2c2ccc(S(=O)(=O)NC(=O)Nc3ccc(C)cc3)cc2)cc1 (stereo not given),103% (inactive)
23,CCSc1nnc(NC(=O)COc2ccc(Cl)cc2C)s1,106% (inactive)
24,COc1ccc(Cn2c(SC)nc(=O)n(Cc3ccc(Cl)cc3)c2=O)cc1,95.4% (inactive)
25,O=C(Nc1ccc(Br)c(Cl)c1)c1cc(F)ccc1O,6.11% (active)
26,O=C(CCl)NCCNc1nccc(Nc2ccc(S(=O)(=O)Nc3ccccn3)cc2)n1,46.5% (inactive)

# Tested on: T-47D breast
# Test: as above
# Details: 10 µM unless noted
row,SMILES,growth
1,O=S(=O)(NCCCNc1cc(-c2cn(-c3ccccc3)nc2-c2cccc(O)c2)ccn1)c1ccc(Cl)cc1,8.59% (active)
2,COc1ccc(-c2nc3sccn3c2-c2ccnc(NCCCNS(=O)(=O)c3ccc(C)cc3)n2)cc1,-6.34% (active)
3,O=C1c2ccccc2C(=O)c2c1oc1oc3c(c(=O)c21)c(=O)n(-c1ccccc1)c1ccccc31,4.47% (active)
4,C#CCC1(c2ccc(F)c(F)c2)NS(=O)(=O)c2ccccc21 (stereo not given),85.4% (inactive)
5,Cc1nc(Nc2cccnc2)sc1C(=O)/C=C/c1ccc(F)cc1,30.2% (inactive)
6,CCC#CC[C@H]1C/C=C2/C(=O)C=C[C@@H]2C/C=C\CCCC(=O)O1,24.1% (inactive)
7,CNC(=O)Cc1nc(-c2cccc(NS(=O)(=O)c3c(F)cccc3F)c2F)c(-c2ccnc(Nc3ccccc3)n2)s1,60.2% (inactive)
8,CC(=O)Nc1ccc2c(c1)/C(=C\C=C/c1ccc([N+](C)(C)C)cc1)c1ccccc1-2,41.4% (inactive)
9,COc1cc(OC)cc(-c2n[nH]nc2-c2ccc3c(c2)OCO3)c1,55.4% (inactive)
10,O=C1CCC/C=C\C[C@H]2C=CC(=O)/C2=C/C[C@H](C/C=C\CC(F)(F)F)O1,6.6% (active)
11,O=C(Nc1cccc(Cl)c1)c1cc([N+](=O)[O-])ccc1O,41.9% (inactive)
12,O=C1N=C(c2c(-c3[nH]c(=O)c4ccc(Br)cc4c3O)c(O)c3ccccc3c2O)C(=O)c2cc(Br)ccc21,-34.2% (active)
13,COc1cc(-n2nc(C(=O)Nc3ccc(C(=O)O)cc3)nc2-c2ccccc2)cc(OC)c1OC,79% (inactive)
14,COc1ccc(OC)c(-c2ccc(-c3ccccc3N)c3[nH]c4ccccc4c23)c1,62.8% (inactive)
15,COc1ccc(S(=O)(=O)Nc2cc(/C=C\c3cc(OC)c(OC)c(OC)c3)cc(OC)c2OC)cc1OC,43.8% (inactive)
16,Cc1cc(NC(=O)COC(=O)c2sc3cc(F)ccc3c2Cl)no1,102% (inactive)
17,Nc1c(C(=O)Nc2cccc(C(F)(F)F)c2)sc2nc3c(cc12)C(O)CCC3 (stereo not given),17% (inactive)
18,CC(=O)C1CCC(C)=CC1=O (stereo not given),90.2% (inactive)
19,COc1ccc(-c2nc3sccn3c2-c2ccnc(NCCCNS(=O)(=O)c3ccc(F)cc3)n2)cc1,-12.7% (active)
20,COc1cc(-c2csc(NC(=O)Nc3ccc(Cl)cc3Cl)n2)cc(OC)c1OC,26.6% (inactive)

row,SMILES,growth
1,CCSc1nnc(Nc2ccc(C(C)C)cc2)s1,78.7% (inactive)
2,CCOC(=O)CC/C(C)=N\Nc1ccc([N+](=O)[O-])cc1,41.8% (inactive)
3,Cc1ccc2c(c1)C(=O)C(c1c(-c3[nH]c(=O)c4ccc(C)cc4c3O)c(O)c3ccccc3c1O)=NC2=O,11.9% (inactive)
4,CN(C)CCCNC(=O)C(c1ccccc1)c1ccccc1,87.9% (inactive)
5,COc1ccc(-c2nnc(COc3ccc(NC(=O)Nc4ccc(Cl)c(C(F)(F)F)c4)cc3F)o2)cc1,9.17% (active)
6,O=c1oc2cc(OS(=O)(=O)c3ccc(F)cc3)ccc2c2c1CCCCC2,30.3% (inactive)
7,Nc1nc(-c2ccccc2)cs1,96.7% (inactive)
8,COc1ccc(C(=O)/C=C/c2cccc([N+](=O)[O-])c2)c(OC)c1,26.6% (inactive)
9,C=CCOc1cccc(/C=C/C(=O)c2sc(Nc3cccnc3)nc2C)c1,61.3% (inactive)
10,Cc1cc(Nc2nc(C(=O)Nc3ccccc3)nc3ccccc23)n[nH]1,47% (inactive)
11,CC1CCN(C(=O)CSc2nc3sc4c(c3c(=O)[nH]2)CCCC4)CC1,102% (inactive)
12,COc1ccc(-c2nc(-c3nc4ccc(F)cc4[nH]3)cc3c2[nH]c2ccccc23)cc1,40.8% (inactive)
13,CC/C=C\C[C@H](O)C/C=C1/C(=O)C(Cl)=C[C@@H]1C/C=C\CCCC(=O)O,56.9% (inactive)
14,O=c1[nH]c2ccccc2cc1-c1nnc(Cc2ccccc2)o1,42.2% (inactive)
15,COc1ccc(C2CC(c3cccs3)=NN2c2ccc(S(=O)(=O)NC(=O)Nc3ccc(C)cc3)cc2)cc1 (stereo not given),78.8% (inactive)
16,CCSc1nnc(NC(=O)COc2ccc(Cl)cc2C)s1,96% (inactive)
17,COc1ccc(Cn2c(SC)nc(=O)n(Cc3ccc(Cl)cc3)c2=O)cc1,81.8% (inactive)
18,O=C(Nc1ccc(Br)c(Cl)c1)c1cc(F)ccc1O,3.88% (active)
19,O=C(CCl)NCCNc1nccc(Nc2ccc(S(=O)(=O)Nc3ccccn3)cc2)n1,9.1% (active)
